Source: PubChem (National Center for Advancing Translational Sciences (NCATS))
HCV inh = blocks hepatitis C virus | actives 3.4% (n = 340,000) | AID 651820 | Huh7.5.1 HCVcc-Cre infection, luciferase reporter, 44 h | Potency, µM (titrated, usually from 41.8 µM), inactives show top-dose activity change, negative = inhibition, hits mostly inhibitors; further: potency means the concentration at half of the fitted maximal effect
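Seed cells (1,000/well) for 4 h; treat with compound and infect with HCVcc-Cre, moi about 0.5. Incubate 44 h, then detect luciferase activity.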
FMDV inh = antivirals against foot and mouth disease virus | AID 1159524 | actives 1.2% (n = 410,000) | FMDV antiviral cell-based qHTS | Potency, µM (doses to about 57.9 µM), for inactives: at the top dose activity change, negative = inhibition, hits mostly inhibitors; calls by dose curve; tested in HEK293T cells; further: read-out not given here; potency means the concentration at half of the fitted maximal effect; nearly all actives have a fitted effect of over 45% in size
VACV mCherry inh = vaccinia inhibition (mCherry reporter) | AID 720579 | Vaccinia virus mCherry reporter infection, fluorescence | actives 0.63% (n = 310,000) | Potency, µM (top dose mostly 36.5 µM), for inactives: at the top dose activity change, negative = inhibition, hits mostly inhibitors; calls by dose curve; tested in A549 cells; further: potency means the concentration at half of the fitted maximal effect; nearly all actives have a fitted effect of over 35% in size
HCMV antiviral = inhibitors of human cytomegalovirus | HFF cells, HCMV-luciferase reporter, 72 h; hits give low values | activity change, negative = inhibition, % at 57.5 µM | actives 4.5% (n = 410,000); in the data active means activity change below about -60%; inconclusive means no clear call, values can overlap the other calls; inactive means above about -39%
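Screen run at 2 compound doses on HFFs infected with reporter HCMV, MOI 1 PFU/cell. Luciferase activity from cell lysates at 72 h post infection gave inhibition relative to buffer-only and Salinomycin wells.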
Vaccinia Venus = inhibitors of vaccinia virus (Venus reporter) | Vaccinia virus Venus reporter expression, fluorescence | AID 720580 | actives 0.46% (n = 330,000) | Potency, µM (doses to about 36.5 µM), for inactives: top-dose activity change, negative = inhibition, most hits filed as inhibitors; calls by dose curve; tested in A549 cells; further: potency means the concentration at half of the fitted maximal effect; nearly all actives have a fitted effect of over 30% in size
Giardia FBPA inh = blocks Giardia fructose-bisphosphate aldolase activity; Potency, µM (doses to about 59.6 µM), for the others: at the highest dose activity, negative = inhibition, hits mostly inhibitors; A8B2U2; purified Giardia FBPA; actives 0.71% (n = 290,000); further: potency means the concentration at half of the fitted maximal effect; nearly all actives have a fitted effect of over 55% in size
Target sequence (A8B2U2 whole entry, looked up): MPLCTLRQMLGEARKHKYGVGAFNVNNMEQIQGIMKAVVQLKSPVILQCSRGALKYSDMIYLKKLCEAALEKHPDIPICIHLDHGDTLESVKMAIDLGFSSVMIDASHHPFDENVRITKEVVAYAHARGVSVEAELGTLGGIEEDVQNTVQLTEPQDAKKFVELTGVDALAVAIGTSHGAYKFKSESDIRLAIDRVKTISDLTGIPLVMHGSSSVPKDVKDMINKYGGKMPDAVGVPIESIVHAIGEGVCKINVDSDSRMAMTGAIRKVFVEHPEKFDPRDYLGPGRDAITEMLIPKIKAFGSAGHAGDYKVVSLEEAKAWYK
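Giardia FBPA (40 nM reagent) was preincubated 10 min at RT with compound (up to 57.5 uM final), then substrate plus GAPDH/TPI/NAD/arsenate coupling system with diaphorase/resazurin was added; resorufin fluorescence (525/598 nm) was read after 20 min.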
* marks the source's active call; other numbers are inactive results; i = inactive; ? = inconclusive; . = not tested or not shown; [ ] = dose if it differs, or a comment. Compounds with a hit are over-represented: about 7.5% of the library has one in this group of screens. Unless noted, the call rests on the fitted dose curve; in most records, active means well fitted curve in the direction sought with a large enough effect; inconclusive means small, poorly fitted or top-dose-only effect, or another doubt; inactive means no such curve, though single readings can be large; an effect the other way counts as inactive or inconclusive. On the % scale 0 is the no-effect control and ±100 the full control effect.

SMILES | HCV inh | FMDV inh | VACV mCherry inh | HCMV antiviral | Vaccinia Venus | Giardia FBPA inh
O=C(Nc1cccnc1Cl)c1ccc(Cl)cc1 | 12.3% | 35.7% | 4.2% | 25.6 | -10.0% | -1.4%
COc1ccc(-c2ccc3[nH]c4c(c3c2)CCN2C(=O)[C@@H]([C@H](C)O)[C@@H](N(C)C(=O)Nc3ccc(F)cc3)C[C@@H]42)cc1 | . | ? | ? | -99.8* | ? | .
O=C(CCN1C(=O)C2C3C=CC(C3)C2C1=O)N1CCN(c2ccccn2)CC1 (centres undefined) | -8.0% | 2.0% | . | -8.6 | . | 5.1%
Cc1cc(N2CCC(C)CC2)c(F)cc1[N+](=O)[O-] | 0.4% | 0.9% | . | -12.0 | . | -0.5%
CC1CN(CC(O)COc2ccc(C(C)C)cc2)CC(C)O1 (centres undefined) | ? | -17.9% | -0.4% | 28.1 | -24.3% | -10.2%
COc1cccc2c1Oc1ncccc1N(C(=O)CCC(=O)NCc1ccc(OC(C)C)cc1)C2 | . | -12.8% | -7.9% | 6.0 | -15.1% | .
Cn1c(-c2ccccc2)c(C=O)c2ccccc21 | ? | 8.5% | . | -11.8 | . | 1.7%
Cc1ccc(Oc2nc(C(F)(F)F)nc3ccccc23)cc1 | -1.5% | -26.8% | -11.5% | -69.1* | -13.4% | -0.6%
CC(=O)Nc1ccccc1OCCOc1ccc(Br)cc1 | ? | 0.0% | 12.6µM* | -22.8 | -23.4% | -0.7%
Cc1ccc(C(=O)Nc2ccc3c(c2)CCC3)cc1 | -25.9% | -20.4% | . | -74.4* | . | -26.3%
O=C(C1CCC1)N1CCN(c2ccnc3cc(Cl)ccc23)CC1 | ? | -25.2% | . | -87.4* | . | -1.5%
CC(=O)c1cccc(NC(=O)C2Cc3c(-c4ccccc4Oc4ccccc4)ccnc3O2)c1 (centres undefined) | . | ? | -15.8% | -66.2* | -26.6% | .
Oc1ccccc1C(Nc1nccs1)c1ccc2cccnc2c1O (centres undefined) | 4.47µM* | -13.6% | 8.91µM* | -93.4* | ? | ?
Cc1ccsc1CN1CCc2nc(Nc3ccccc3)ncc2C1 | . | 26.3% | -25.8% | 55.4 | ? | .
O=C(Nc1ccc(Cl)cc1)Nc1nnc(CSc2ccc(Cl)cc2)s1 | ? | ? | i | -85.5* | -9.5% | 0.1%
Cc1ccc(NC(=O)c2oc3ccccc3c2NC(=O)C2CC2)cc1 | -1.6% | -10.2% | i[7.34 µM] | ? | -12.2%[7.34 µM] | .
Cc1ccc(OCC(=O)Nc2ccc3c(c2)nc(CCN2CCN(c4ccccn4)CC2)n3C)cc1 | . | 3.55µM* | -8.4% | -76.5* | -24.9% | .
CCCNCC1C(Oc2ccc(Cl)cc2Cl)C(=O)N1c1cccc(C)c1C (centres undefined) | 31.6µM* | ? | ? | -90.3* | ? | -6.1%
COc1ccc(-c2ccc(C#N)c(OC(=O)c3c(Cl)cccc3Cl)n2)cc1 | 5.01µM* | -22.4% | . | -25.1 | -21.0% | 4.0%
Cc1cc(C(=O)N/N=C/c2c(C)nn(-c3ccccc3)c2C)n[nH]1 | -9.5% | 6.8% | i | 13.0 | -14.0% | 0.7%
CCC(C(=O)OCC(=O)c1c(N)n(CC(C)C)c(=O)n(C)c1=O)c1ccccc1 (centres undefined) | ? | 39.8µM* | ? | ? | ? | .
CCOc1ccccc1NC(=O)c1ccc(CN2CCc3ccccc3C2)cc1 | ? | -10.8% | i | 1.0 | -11.3% | -0.2%
Cc1cc(S(=O)(=O)NCCc2ccccc2)c(C)s1 | ? | 66.1% | . | -97.5* | . | -8.4%
CCC(=O)N1c2ccccc2CC1C(=O)NCCc1ccccc1C (centres undefined) | . | -13.9% | -9.7% | -11.1 | -3.7% | .
O=C(c1ccco1)N(Cc1cc2cc3c(cc2nc1N1CCOCC1)CCC3)CC1CCCO1 (centres undefined) | . | 9.7% | 29.0% | . | 34.5% | .
SMILES | HCV inh | FMDV inh | VACV mCherry inh | HCMV antiviral | Vaccinia Venus | Giardia FBPA inh
O=C(c1ccc2c(Cl)c3c(nc2c1)CCCC3)N1CCC(N2CCCCC2)CC1 | ? | 0.0% | -23.9% | -60.3* | ? | 4.6%
O=[N+]([O-])c1cc(Br)c(O)c(/C=N/Nc2nnnn2-c2cccc3ccccc23)c1 | 9.8% | -2.7% | . | 2.3 | . | 6.8%
O=C(Nc1ccc(-c2cc(C(F)(F)F)nn2-c2ccccc2)cc1)c1cccc(F)c1 | . | -10.9% | -9.0% | -94.7* | ? | .
CN(C)c1cccc(NC(=O)C2Cc3c(-c4ccccc4Oc4ccccc4)ccnc3O2)c1 (centres undefined) | . | -34.8% | -24.4% | -83.0* | -11.4% | .
CCN1CCN(c2ccc(S(=O)(=O)N3CCCCC3)cc2NC(=O)c2ccc([N+](=O)[O-])s2)CC1 | 35.5µM* | -27.9% | 8.91µM* | -25.8 | 10µM* | .
CC(CS(=O)(=O)c1ccccc1[N+](=O)[O-])N1CCOCC1 (centres undefined) | 32.0% | -17.9% | . | -80.8* | . | 3.7%
Cc1ccc(NC(=O)/C=C/c2cccc(C(F)(F)F)c2)cc1 | ? | -14.8% | -15.4% | ? | -4.7% | -1.1%
CCc1cccc2c(-c3ccccc3)nc(SCC(=O)Nc3ccccc3OC)nc12 | . | -19.0% | -14.3% | 33.3 | -4.4% | .
Cc1cccc(C(=O)NCC(=O)OCc2cc(=O)n3nc(CC(C)C)sc3n2)c1 | . | -22.2% | -2.2% | 12.1 | 2.0% | .
O=C(N/N=C/c1c(F)cccc1Cl)c1cc(C2CC2)[nH]n1 | 0.4% | 0.0% | . | -19.7 | . | -3.2%
CCc1cc(C(=O)Cc2cnn(-c3ccccc3)c2)c(O)cc1O | -15.8% | -21.2% | . | -3.5 | . | -1.9%
COc1ccc(/C=C/c2ccc3ccccc3n2)cc1OC | . | . | 19.9% | . | -20.1% | .
Cn1c(C(=O)N2CCN(c3nc4ccccc4s3)CC2)cc2sccc21 | -12.2% | ? | . | -73.8* | . | -1.4%
CCC1(c2ccccc2)NC(=O)N(CC(=O)Nc2cc(S(=O)(=O)N3CCCCC3)ccc2OC(C)C)C1=O (centres undefined) | 10µM* | -2.3% | -23.1% | -10.4 | -17.1% | .
CN(C)S(=O)(=O)c1ccc(C(=O)Nc2ccc(S(=O)(=O)NC3=NCCCCC3)cc2)cc1 | -10.5% | -14.6% | -25.6% | -10.1 | -17.0% | -0.3%
COC(=O)[C@@]12C[C@@H](CC(=O)N3CCSCC3)C(=O)N(Cc3cccc4ccccc34)C1=CCC(C)(C)C2 | . | -6.4% | ? | 45.6 | ? | .
C[C@@H]1O[C@H](O[C@@H]2C[C@@H](O)[C@]3(CO)[C@H]4[C@H](O)C[C@]5(C)[C@@H](C6=CC(=O)OC6)CC[C@@]5(O)[C@@H]4CC[C@]3(O)C2)[C@@H](O)[C@H](O)[C@H]1O | . | ? | . | . | . | -0.2%
CC1CC(C)CN(S(=O)(=O)c2ccc(C(=O)Nc3nnc(-c4cccs4)o3)cc2)C1 (centres undefined) | ? | -21.7% | -29.6% | -70.2* | -22.7% | ?
Cc1ccc(/C=C/C(=O)NCCCN2CCN(CCCNC(=O)/C=C/c3ccc(C)cc3)CC2)cc1 | ? | -26.0% | -13.2% | -16.4 | -10.7% | 10.8%
